Several values for one entry are separate records, joined by “and”; a condition that tells them apart may be missing. Identical values can stand only once. The source holds several records for some structures; these can differ, active in one and inactive in another. Activity calls are given as the source filed them. How the source made its calls: active means hit-call score of the fitted dose curve at least 0.9, where 1 is the maximum; inactive means score below 0.9.
What was measured:
[1] = read-out: Vascular cell adhesion molecule 1 (VCAM1), VCAM1 (gene 7412); assay: BSK_IMphg_VCAM1: BioMAP Diversity Plus: IMphg Assay for Vascular cell adhesion molecule 1 (VCAM1) Biomarker Activity (AID 2284286); settings: primary human endothelial cells with macrophages
Summary of the method: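 Human venular endothelial cells co-cultured with macrophages; VCAM-1 quantified by ELISA 24 h after dosing, fitted in the positive direction against DMSO. Cytotoxicity was checked in parallel cultures by SRB total-protein staining (0.1% SRB after 10% TCA fixation, 560 nm).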

[2] = read-out: Intercellular Adhesion Molecule 1 (ICAM1), ICAM1 (gene 3383); assay: BSK_hDFCGF_ICAM1: BioMAP Diversity Plus: hDFCGF Assay for Intercellular Adhesion Molecule 1 (ICAM1) Biomarker Activity (AID 2284287); settings: primary human foreskin fibroblasts
Summary of the method: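 Primary human foreskin fibroblasts (hDFCGF system) dosed with chemical; ICAM-1 quantified by ELISA at 24 h relative to DMSO. Parallel SRB total-protein staining to assess overt cytotoxicity.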

[3] = read-out: E-selectin (Homo sapiens) (UniProt P16581); assay: BSK_IMphg_ESelectin: BioMAP Diversity Plus: IMphg Assay for Eselectin Biomarker Activity (AID 2284291); settings: primary human endothelial cells with macrophages
Summary of the method: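 Human venular endothelial cell–macrophage co-culture, E-selectin measured by ELISA 24 h after chemical dosing. Signal fitted in the positive direction against DMSO as negative control and baseline.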

[4] = BSK_IMphg_SRB: Viability Assessment in the BioMAP Diversity Plus: IMphg Assay (AID 2284292); settings: primary human endothelial cells with macrophages;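 further: measured one day after compound addition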
Summary of the method: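 Human venular endothelial cells with macrophages, 24 h after chemical dosing; total protein by 0.1% SRB staining after 10% TCA fixation, read at 560 nm. Positive-direction fitting versus DMSO baseline.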

[5] = read-out: Macrophage colony-stimulating factor (MCSF), CSF1 (gene 1435); assay: BSK_IMphg_MCSF: BioMAP Diversity Plus: IMphg Assay for Macrophage colony-stimulating factor (MCSF) Biomarker Activity (AID 2284293); settings: primary human endothelial cells with macrophages
Summary of the method: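 Co-culture of human venular endothelial cells and macrophages, 24 hours of chemical exposure. M-CSF quantified by ELISA, with parallel SRB total-protein staining for cytotoxicity; activity fitted relative to DMSO.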

[6] = read-out: Interleukin-10 (IL10), IL10 (gene 3586); assay: BSK_IMphg_IL10: BioMAP Diversity Plus: IMphg Assay for Interleukin-10 (IL10) Biomarker Activity (AID 2284294); settings: primary human endothelial cells with macrophages
Summary of the method: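 Human venular endothelial cells cocultured with macrophages, dosed 24 h; IL-10 measured by ELISA, activity relative to DMSO. Cytotoxicity assessed in parallel cultures by sulforhodamine B total-protein staining.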

[7] = read-out: Thrombomodulin, THBD (gene 7056); assay: BSK_LPS_Thrombomodulin: BioMAP Diversity Plus: LPS Assay for Thrombomodulin Biomarker Activity (AID 2284296); settings: primary human HUVEC with PBMC
Summary of the method: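 Human umbilical vein endothelial cells co-cultured with PBMC and stimulated with LPS; cell-surface thrombomodulin measured by ELISA 24 hours after compound. Gain or loss versus DMSO; cytotoxicity checked by SRB staining in parallel cultures.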

[8] = IUF_NPC2c_oligodendrocyte_migration_120hr: Leibniz Research Institute for Environmental Medicine (IUF) 120-hour Neural Progenitor Cell Migration Assay for Oligodendrocyte Migration (NPC2c) (AID 2284297)
Summary of the method: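 Human fetal neural progenitor spheres (0.3 mm) are plated on poly-D-lysine/laminin in N2 differentiation medium and exposed for 120 h, with half-medium renewal at day 3. Oligodendrocyte (O4+) migration distance comes from ICC imaging, normalised to radial glia migration.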

[9] = IUF_NPC2a_radial_glia_migration_120hr: Leibniz Research Institute for Environmental Medicine (IUF) 120-hour Neural Progenitor Cell Migration Assay for Radial Glia Migration (NPC2a) (AID 2284298)
Method: IUF_NPC2-5 is a cell-based, multiplexed assay that uses hNPC, a human primary neural progenitor cells, with measurements taken at 72 or 120 hours after chemical dosing in a 96-well plate. Human neural progenitor cells (hNPC) are generated from human fetal brain cortex at gestational week (GW) 16-19. In the neural progenitor cell migration and differentiation assay (NPC2-5), hNPCs grown as spheres are plated on an extracellular matrix and migrate and differentiate out of the sphere core. The processes radial glia migration, neuronal and oligodendrocyte migration as well as neuronal differentiation, neuronal morphology and oligodendrocyte differentiation are studied using automated phase contrast imaging and automated fluorescence imaging in combination with high content image analysis. In parallel, the cell viability is assessed using an alamar blue viability assay and the cytotoxicity using a lactate dehydrogenase dependent membrane integrity assay.IUF_NPC2a_radial_glia_migration_120hr is one of 12 assay components measured from the IUF_NPC2-5 assay. The migration distance of radial glia at 120 hr is assessed in um from the edge of the sphere core to the edge of the migration area based on fluorescent images of Hoechst-positive nuclei. With the identification of each nucleus position around the sphere core, migration-related parameters can be calculated. First, a nuclei density distribution is calculated for which an algorithm determines relatively more and less dense nuclei areas. This calculation identifies the sphere core by the densest nuclei area in the image. The algorithm further assumes that nuclei density decreases from the sphere core to the periphery. When the nuclei density hits a pre-defined threshold, the outer boundaries of the migration area are determined and the sphere itself is mapped out in a polynomial bounding box. Derived from this box, the size of the migration area and the migration distance are calculated for each well.Data from the IUF_NPC2a_radial_glia_migration_120hr component was analyzed at the endpoint IUF_NPC2a_ radial_glia_migration_120hr in the positive analysis fitting direction relative to DMSO as the negative control and baseline of activity. Using a type of migration reporter, gain or loss-of-signal activity can be used to understand developmental effects.
Culture protocol: After the cell expansion period the cells are cultured for up to four weeks in which they are passaged every week as described in 3.6. Between one to three days after passaging spheres at a size of 0.3 mm are picked for the test method. For the assessment of neural progenitor cell migration and differentiation, the spheres are plated on poly-D-lysine/laminin coated 96-well flat bottom plates in differentiation medium (N2) to initiate migration and differentiation. Thereby one 0.3 mm big sphere is plated in the middle of a well. The differentiation medium consists of DMEM and Ham's F12 at a ratio of 3 to 1 supplemented with 1% N2 and 1% penicillin and streptomycin. Within 5 days NPCs radially migrate out of the sphere core and differentiate into radial glia cells (nestin positive), neurons (TUBB3 positive), oligodendrocytes (O4 positive) and astrocytes (GFAP positive). Cultivation during the test method is performed at 37C and 5% CO2 at a ph of 7.2-7.6.Exposure: 0.3 mm big hNPC are plated in the already prepared test conditions. Exposure starts at day 0 of differentiation and is continued over five days of differentiation until the experiment is terminated. Cells are fed with fresh medium at day 3 of differentiation. Therefore, half of the test condition solution (e.g. solvent control or compound dilution) is replaced by freshly prepared test condition solution.Test Method: Migration distance and cytotoxicity is determined after 72 hours based on brightfield images of each well. The assay is terminated by the assessment of cell viability and cytotoxicity as well as cell fixation after 120 h. […]

[10] = IUF_NPC2a_radial_glia_migration_72hr: Leibniz Research Institute for Environmental Medicine (IUF) 72-hour Neural Progenitor Cell Migration Assay for Radial Glia Migration (NPC2a) (AID 2284299)
Summary of the method: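 Human fetal cortex (GW 16-19) neural progenitor spheres, 0.3 mm, plated on poly-D-lysine/laminin in N2 differentiation medium with compound from day 0. Radial glia migration distance (um, sphere core edge to migration edge) measured manually in four directions on 72 h brightfield images; well mean used.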

Sequence of E-selectin (Homo sapiens) (P16581 whole entry, looked up): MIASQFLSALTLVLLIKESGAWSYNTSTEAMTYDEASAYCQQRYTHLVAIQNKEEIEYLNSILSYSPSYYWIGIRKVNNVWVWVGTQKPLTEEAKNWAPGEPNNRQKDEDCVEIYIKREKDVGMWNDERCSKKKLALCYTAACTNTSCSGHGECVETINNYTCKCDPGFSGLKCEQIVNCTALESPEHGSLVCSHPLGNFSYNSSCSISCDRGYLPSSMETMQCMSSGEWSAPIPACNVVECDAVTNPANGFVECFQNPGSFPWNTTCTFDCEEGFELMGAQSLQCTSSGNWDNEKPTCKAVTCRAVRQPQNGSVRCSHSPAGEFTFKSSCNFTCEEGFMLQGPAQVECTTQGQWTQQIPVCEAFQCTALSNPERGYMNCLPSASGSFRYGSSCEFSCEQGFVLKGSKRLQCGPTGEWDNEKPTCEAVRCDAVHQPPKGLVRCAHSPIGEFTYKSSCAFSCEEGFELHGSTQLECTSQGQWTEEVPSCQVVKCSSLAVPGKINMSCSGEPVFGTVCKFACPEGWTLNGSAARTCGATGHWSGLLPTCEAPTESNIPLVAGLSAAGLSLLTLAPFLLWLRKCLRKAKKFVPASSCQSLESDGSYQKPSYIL

OCC(F)(F)OC(F)(F)C(F)(F)OC(F)(F)CO
outcome [1]: inactive | outcome [2]: inactive | outcome [3]: inactive | outcome [4]: inactive | outcome [5]: inactive | outcome [6]: inactive | outcome [7]: inactive

OCC(F)(F)OC(F)(F)C(F)(F)OC(F)(F)C(F)(F)OC(F)(F)F
AC50 [1]: 47.7 µM (active) | outcome [1]: inactive | AC50 [2]: 19.2 µM (active) | outcome [2]: inactive | AC50 [3]: 38.6 µM (active) and 44.3 µM (active) | AC50 [4]: 47.8 µM (active) and 53.7 µM (active) | AC50 [5]: 43 µM (active) and 18.8 µM (active) | AC50 [6]: 45.9 µM (active) and 42.6 µM (active) | outcome [7]: inactive

CC(O)C(F)(F)C(F)(F)F (configuration not stated)
outcome [1]: inactive | outcome [2]: inactive | outcome [3]: inactive | outcome [4]: inactive | outcome [5]: inactive | outcome [6]: inactive | outcome [7]: inactive

C=CC(=O)OCC(F)(F)C(F)F
AC50 [1]: 30 µM (active) | outcome [1]: inactive | AC50 [2]: 43.5 µM (active) and 29.6 µM (active) | AC50 [3]: 44.6 µM (active) | outcome [3]: inactive | outcome [4]: inactive | outcome [5]: inactive | AC50 [6]: 43.4 µM (active) and 39.2 µM (active) | AC50 [7]: 30 µM (active) and 39 µM (active)

CCCCOCCOP(=O)(OCCOCCCC)OCCOCCCC
outcome [8]: inactive | outcome [9]: inactive | outcome [10]: inactive

CCOP(=S)(OCC)SCSCC
outcome [8]: inactive | outcome [9]: inactive | outcome [10]: inactive

O=C(O)C(F)(F)C(F)(F)C(=O)O
outcome [1]: inactive | outcome [2]: inactive | outcome [3]: inactive | outcome [4]: inactive | outcome [5]: inactive | outcome [6]: inactive | outcome [7]: inactive

O=C(O)C=CC(F)(C(F)(F)F)C(F)(F)F
outcome [1]: inactive | outcome [2]: inactive | outcome [3]: inactive | outcome [4]: inactive | outcome [5]: inactive | outcome [6]: inactive | outcome [7]: inactive

FC(F)(F)C(F)(C(F)(F)F)C(F)(F)C(F)(F)CC1CO1 (configuration not stated)
outcome [1]: inactive | outcome [2]: inactive | outcome [3]: inactive | outcome [4]: inactive | outcome [5]: inactive | outcome [6]: inactive | outcome [7]: inactive

CCCCC(CC)COP(=O)(Oc1ccccc1)Oc1ccccc1 (configuration not stated)
outcome [8]: inactive | outcome [9]: inactive | outcome [10]: inactive

NC(=O)C(F)(F)C(F)(F)F
outcome [1]: inactive | outcome [2]: inactive | outcome [3]: inactive | outcome [4]: inactive | outcome [5]: inactive | outcome [6]: inactive | outcome [7]: inactive

CCOc1ccc(C(C)(C)COCc2cccc(Oc3ccccc3)c2)cc1
outcome [8]: inactive | outcome [9]: inactive | outcome [10]: inactive
